Source: PubChem BioAssay (Tox21)
Values without a mark were called inactive. Calls of active or inactive are those of the source. The call rests on the fitted dose curve; in most records, active means well fitted curve in the direction sought with a large enough effect in the repeat runs; inconclusive means weak or mixed curves; inactive means flat fitted curve, though single readings scatter.

test: qHTS assay to test for compound auto fluorescence at 460 nm (blue) in HEK293 cells (AID 720678); details: blue autofluorescence 405/460 nm; series mostly up to 91.3 µM; fluorescence, % of triamterene: at the top concentration
Excerpt: National Center for Advancing Translational Sciences [NCATS]
NIH Chemical Genomics Center [NCGC]
U.S. Environmental Protection Agency [EPA]
National Institutes of Environmental Health Sciences [NIEHS]
National Toxicology Program [NTP]
U.S. Food and Drug Administration [FDA]
Compound auto fluorescence often interferes with screening of the compound library against various biological targets and signaling pathways. Some of these compounds may have fluorophoric properties. Such properties may interfere with the assay outputs resulting in false positives and/or negatives. To decrease such complications and ensure the compound activities are relevant in terms of biological response, the Tox21 10K compound library was screened for auto fluorescence.
From the fluorophores used as reporter signals in our screening assays, the auto fluorescence equivalencies of compounds against three fluorophores have been evaluated: Triamterene, Fluorescein and Rose Bengal sodium for blue, green and red fluorescence, respectively. The fluorescence intensities were measured using Excitation/Emission wavelengths at 405/460nm, 485/535nm and 540/590nm for blue, green and red labels, respectively. This assay includes the blue fluorescence data.
Tox21 Assay Protocol Summary:
2,000 HEK293 cells in 5 uL of culture medium containing 10% dialyzed FBS per well were dispensed into black wall/clear bottom 1536-well plates using a Multidrop Combi Dispenser (Thermo Scientific). The assay plates were incubated for 4-5 hr at 37C to allow cell attachment to the well bottom, followed by the transfer of 23 nL compound or DMSO vehicle by a pintool work station (Kalypsys, San Diego, CA). After the assay plates were incubated overnight at 37C and 5% CO2, fluorescence intensities in the assay plates were measured by an Envision (PerkinElmer, Shelton, CT) plate reader using three labels for measuring blue, green and red fluorescence at […] 460, 535 and 590nm respectively.
On the % scale 0 is the no-effect control and ±100 the full control effect.

SMILES	fluorescence, % of triamterene	outcome
CC(=O)CN(CC(C)=O)N=O	0.511%	–
O=[N+]([O-])CCO	-0.273% [at 95.7 µM]	–
CCNc1nc(Cl)nc(NC(C)(C)C)n1	0.0357%	–
CCCCCCCC(=O)Cl	0.0534%	–
O=C(NC(O)C(Cl)(Cl)Cl)NC(O)C(Cl)(Cl)Cl (stereo not given)	0.0732% [at 46 µM]	–
COc1ccc2c(C(=O)c3ccc(Cl)cc3)c(C)n(CC(=O)O)c2c1	-0.0034% [at 46 µM]	–
CC(O)CCl (stereo not given)	0.0073%	–
[P]#[In]	-0.0248%	–
C[C@H](N)C(=O)c1ccccc1	–	inactive
Cc1ccc(Cl)c(O)c1	-0.112% [at 46 µM]	–
O=C(Cl)c1ccccc1	0.0975% [at 95.7 µM]	–
CC(C)(N)Cc1ccc(Cl)cc1	-0.193% [at 46 µM]	–
COc1ccc(CN2CCNCC2)c(OC)c1OC	-0.103% [at 18.6 µM]	–
Clc1cc2c(cc1Cl)Oc1cc(Cl)c(Cl)cc1O2	-0.0407% [at 0.37 µM]	–
N[C@@H]1C[C@H]1c1ccccc1	0.23% [at 46 µM]	–
NC1(c2ccccc2)CCCCC1	-0.0458%	–
Cn1c(CCCC(=O)O)nc2cc(N(CCCl)CCCl)ccc21	0.121% [at 46 µM]	–
O=C(O)c1c(Cl)ccc2cc(Cl)cnc12	-0.0393%	–
O=C1CCCCC1Cl (stereo not given)	0.158% [at 95.7 µM]	–
CCCCCCC1CCOC1=O (stereo not given)	0.072%	–

SMILES	fluorescence, % of triamterene	outcome
O=C(O)CBr	-0.0526%	–
N[C@@H](Cc1ccc(Oc2cc(I)c(O)c(I)c2)c(I)c1)C(=O)O	0.111% [at 46 µM]	–
CC(C)[C@]12CC(=O)[C@H](C)[C@H]1C2	0.0568%	–
CCN[C@@H](C)Cc1cccc(C(F)(F)F)c1	-0.048%	–
CC1=C2[C@H]3OC(=O)[C@@H](C)[C@@H]3CC[C@@]2(C)C=CC1=O	0.0037% [at 46 µM]	–
CCNP(=S)(OC)O/C(C)=C/C(=O)OC(C)C (stereo not given)	0.153%	–
CCc1cc(OC)c(C[C@H](C)N)cc1OC	0.092% [at 95.7 µM]	–
CC(C)(O)C(Cl)(Cl)Cl	0.137% [at 46 µM]	–
Clc1nc(Cl)nc(Nc2ccccc2Cl)n1	0.27%	–
CN1COCN(Cc2cnc(Cl)s2)/C1=N\[N+](=O)[O-]	0.0022%	–
N#CC(Br)(Br)C(N)=O	-0.388%	–
O=C1C2CC=CCC2C(=O)N1SC(Cl)(Cl)Cl (stereo not given)	–	inactive
O=[N+]([O-])c1cccc(CCl)c1	-0.0531% [at 95.7 µM]	–
COc1cc(CCN)cc(OC)c1OC	-0.0541% [at 95.7 µM]	–
COc1cccc([C@@]2(O)CCCC[C@@H]2CN(C)C)c1	-0.0137% [at 46 µM]	–
Oc1ccc(Cc2ccc(O)cc2)cc1	-0.385%	–
CCOP(=S)(OCC)Oc1ccc(Cl)cc1Cl	-0.115%	–
ClC1=C(Cl)C2(Cl)C(CBr)CC1(Cl)C2(Cl)Cl (stereo not given)	–	inactive
CC(C)C(C)(N)C#N (stereo not given)	0.0124%	–
CCOc1cc(OP(=S)(OC)OC)nc(CC)n1	-0.153%	–
